# Measured values reported in PubChem BioAssay (Tox21).
# Results filed as inconclusive are left out. Where a call stands in place of a potency, no number is given. Calls of active or inactive are those of the source. Calls follow the shape of the dose curve; as a rule, active = well fitted inhibition curve with a large enough effect in the repeat runs; inconclusive = weak or mixed curves; inactive = flat fitted curve, though single readings scatter.
# Molecular target: Voltage-gated inwardly rectifying potassium channel KCNH2 (Homo sapiens) (UniProt Q12809)
# Experiment: Human Ether-a-go-go-Related Gene (hERG) channel small molecule antagonists: fluorescence cell-based qHTS assay (AID 1671200); also: nearly all actives have a fitted effect of over 50% in size
# Conditions: hERG-U2OS cells, FluxOR thallium flux fluorescence; series mostly up to 76.8 µM
# Summary of the method: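 U2OS cells expressing the channel were plated at 1000 cells/well, incubated overnight at 37 C, then loaded with FluxOR II thallium-sensitive dye for 1 h at room temperature in the dark, with a further 10 min at room temperature before stimulation.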
# Potency is read from the fitted curve at half-maximal effect.
# Voltage-gated inwardly rectifying potassium channel KCNH2 (Homo sapiens), sequence (Q12809 whole entry, looked up): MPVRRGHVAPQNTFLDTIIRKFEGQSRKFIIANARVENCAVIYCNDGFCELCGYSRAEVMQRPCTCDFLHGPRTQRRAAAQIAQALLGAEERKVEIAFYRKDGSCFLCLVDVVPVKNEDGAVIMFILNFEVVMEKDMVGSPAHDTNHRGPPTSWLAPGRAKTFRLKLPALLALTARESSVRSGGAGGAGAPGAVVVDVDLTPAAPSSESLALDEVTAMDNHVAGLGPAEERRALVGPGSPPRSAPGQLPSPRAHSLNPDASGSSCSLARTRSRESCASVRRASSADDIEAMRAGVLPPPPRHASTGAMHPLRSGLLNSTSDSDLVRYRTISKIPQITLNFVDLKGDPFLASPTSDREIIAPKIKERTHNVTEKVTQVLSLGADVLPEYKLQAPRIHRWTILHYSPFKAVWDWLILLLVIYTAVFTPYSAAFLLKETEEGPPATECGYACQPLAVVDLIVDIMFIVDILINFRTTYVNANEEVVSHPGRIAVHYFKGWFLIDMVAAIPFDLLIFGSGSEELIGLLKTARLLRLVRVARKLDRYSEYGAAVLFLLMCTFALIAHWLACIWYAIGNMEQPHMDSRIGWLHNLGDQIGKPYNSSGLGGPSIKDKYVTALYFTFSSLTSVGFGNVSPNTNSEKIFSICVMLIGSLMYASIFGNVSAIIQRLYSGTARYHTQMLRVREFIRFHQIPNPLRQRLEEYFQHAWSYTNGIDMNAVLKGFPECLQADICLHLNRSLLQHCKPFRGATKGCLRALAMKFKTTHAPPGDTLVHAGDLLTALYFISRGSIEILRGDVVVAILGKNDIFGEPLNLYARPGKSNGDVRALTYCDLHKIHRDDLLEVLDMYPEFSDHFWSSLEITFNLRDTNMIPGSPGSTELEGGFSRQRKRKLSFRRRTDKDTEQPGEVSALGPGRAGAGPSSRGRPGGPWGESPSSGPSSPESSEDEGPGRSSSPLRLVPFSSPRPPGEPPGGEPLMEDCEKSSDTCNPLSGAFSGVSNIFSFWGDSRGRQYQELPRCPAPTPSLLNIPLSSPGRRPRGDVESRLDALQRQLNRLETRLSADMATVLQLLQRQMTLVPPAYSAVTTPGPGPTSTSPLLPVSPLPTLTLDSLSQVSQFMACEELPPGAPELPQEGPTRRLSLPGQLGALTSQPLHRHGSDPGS
row,SMILES,Potency
1,CC(=O)OCCC(C)CC(C)(C)C (stereo not given),inactive
2,C[C@@H]1C[C@H]2[C@@H]3CCC4=CC(=O)C=C[C@]4(C)[C@@]3(F)[C@@H](O)C[C@]2(C)[C@@]1(O)C(=O)COP(=O)(O)O,inactive
3,CCN(Cc1cccc(S(=O)(=O)O)c1)c1ccc(C(=C2C=CC(=[N+](CC)Cc3cccc(S(=O)(=O)O)c3)C=C2)c2ccc(O)cc2S(=O)(=O)[O-])cc1,inactive
4,CC(CCc1ccc(O)cc1)NCCc1ccc(O)c(O)c1 (stereo not given),13.4 µM (active)
5,COC1CCC=CO1 (stereo not given),inactive
6,CC(C)(C)CCCCCCOC(=O)c1ccccc1C(=O)OCCCCCCC(C)(C)C,inactive
7,O=C(c1ccccc1)C1CCC1,inactive
8,Oc1ccc2c(c1)Cc1ccccc1-2,inactive
9,O=[N+]([O-])c1ccc2ncccc2c1,inactive
10,O=c1[nH]c2cc(C(F)(F)F)c(N3CCOCC3)cc2n(CP(=O)(O)O)c1=O,inactive
11,CC(C)OC(=O)c1ccccc1C(=O)OC(C)C,inactive
12,COc1ccc(C(=O)NCc2ccc(OCCN(C)C)cc2)cc1OC,inactive
13,O=c1[nH][nH]c(=O)c2cc([N+](=O)[O-])ccc12,inactive
14,COc1ccc(-n2nc(C(F)F)cc2-c2ccc(S(C)=O)cc2)cc1 (stereo not given),inactive
15,O=C(NS(=O)(=O)/C=C/c1ccccc1)c1ccc(F)cc1Cl,inactive
16,N[C@@H](Cc1cc(I)c(O)c(I)c1)C(=O)O,inactive
17,O=S(=O)(Cl)c1c(Cl)cccc1Cl,inactive
18,CC(=O)C(C)=O,inactive
19,CC[C@@H](CO)NCCN[C@@H](CC)CO,inactive
20,CCN(CC)c1ccc(C(=C2C=CC(=[N+](CC)CC)C=C2)c2ccc(S(=O)(=O)O)cc2S(=O)(=O)[O-])cc1,inactive
